# Rows were chosen to be rich in hits. Some 28% of all compounds tested hit in one or more screens of this group.
# CYP2C19 activ – increases human CYP2C19 enzyme activity; AID 1025; recombinant CYP2C19, luciferin-H EGE luminescence; stronger effect = higher value; 0 = fully inhibited enzyme, 1 = untreated enzyme; 96,000 tested, under 10 active; P33261; activation factor at 5 µM;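 active = activation factor of at least 2 at 5 µM in the primary screen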;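 also: 0 = wells with 2.5 mM tranylcypromine and 1 = vehicle-only wells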
# CYP2C9 inh – blocks human cytochrome P450 2C9; P11712; inhibition, % at 5 µM; CYP2C9 Supersomes, luciferin-H conversion, luminescence; 20% of 96,000 active;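 active = blocking of liver enzyme CYP2C9 beyond about 50% at 5 µM, limit read from the data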
# CD11b adhes enh – CD11b/CD18-fibrinogen binding enhancement; 0.07% of 93,000 active; K562 CD11b/CD18 adhesion to fibrinogen, ATPlite luminescence; AID 1499; P05107+P11215; activation, % at 10 µM;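 active = 10 µM primary screen giving 50% or more activity, confirmed by 40% or more on retest at that dose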
# CYP2C9 act – CYP2C9 (human) activation; P11712; recombinant CYP2C9, luciferin-H conversion, luminescence; stronger effect = higher value; factor 1 = untreated enzyme, 0 = blocked; activation factor at 5 µM; 1.4% of 96,000 active; AID 1024;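 active = activation factor of 2 or more for CYP2C9 at a 5 µM dose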;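 also: 0 = sulfaphenazole-blocked wells and 1 = vehicle-only wells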
# CYP2C19 inhib – human CYP2C19 inhibition; CYP2C19 Supersomes, luciferin-H EGE luminescence, 30 min; P33261; inhibition, % at 5 µM; 21% of 96,000 active;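 active = CYP2C19 inhibition above a set limit at 5 µM in the primary screen, cut at about 50% in these data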;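 also: plate controls were negative control wells for no effect and 2.5 mM tranylcypromine positive control for full effect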
# CD11b adhes inh – inhibitors of human CD11b/CD18 binding to fibrinogen | P05107+P11215 | K562 CD11b/CD18 adhesion to fibrinogen, ATPlite luminescence; Mn2+ added to activate the integrin | inhibition, % at 10 µM | 0.54% of 93,000 active | AID 1497;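 active = primary inhibition of 50% or more at 10 µM, then 40% or more on retest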
# Active calls of the source: *; · = not tested or not shown.
SMILES,CYP2C19 activ,CYP2C9 inh,CD11b adhes enh,CYP2C9 act,CYP2C19 inhib,CD11b adhes inh
O=C1c2ccccc2C(=O)N1CCc1csc(-c2cccc(F)c2)n1,0,52*,-2,0.5,100*,-12
CSc1nnc2c(n1)OC(C1CC=C(C)CC1)Nc1ccccc1-2 (stereo not given),1.1,-26,0,1.3,-9,10
CCOc1ccc(N(CC(=O)N2CCc3ccccc32)S(=O)(=O)c2c(C)noc2C)cc1,0.8,19,1,0.8,16,-3
Cc1ccsc1-c1nc(CSCC(=O)N2CCN(c3ccccc3)CC2)c(C)o1,0.4,24,1,0.8,63*,17
CCn1c(SCC(=O)Nc2nc(C)cs2)nnc1-c1cccnc1,0.8,3,4,1,23,-4
O=c1cc(-c2ccccc2)n(S(=O)(=O)c2ccccc2)o1,0.5,-7,5,1.1,52*,10
COc1ccc(N2CCN(C(c3cccs3)c3nnnn3C3CCCC3)CC2)cc1 (stereo not given),0.7,64*,7,0.4,29,-8
CCN1CCN(C(c2cccs2)C(C)NC(=O)c2c(F)cccc2F)CC1 (stereo not given),0.9,-10,·,1.1,11,·
COc1ccccc1CN(Cc1cc2cc(C)cc(C)c2[nH]c1=O)Cc1nnnn1CC1CCCO1 (stereo not given),0.4,56*,6,0.4,63*,-1
O=S(=O)(c1cccc2cccnc12)n1cnc2ccccc21,0.9,-64,0,1.6,10,-5
COc1ccccc1CNC(=O)CSCc1cnn(-c2ccccc2)c1-n1cccc1,0,88*,-1,0.1,97*,-17
CN(C)c1nc(N)nc(-c2ccco2)n1,1.1,-11,5,1.1,-10,0
CC(Oc1ccccc1)C(=O)Nc1ccccc1O (stereo not given),0.1,87*,0,0.1,87*,-49
COC(=O)c1cccc(NC(=O)c2nn(C(C)C)c(=O)c3ccccc23)c1,0.9,39,-4,0.6,7,11
Cn1c(C(=O)OCC(=O)NCc2ccco2)cc2sccc21,0.6,26,-1,0.7,40,-6
CCCOc1nc2c(c(=O)n(C)c(=O)n2C)n1Cc1cccc2ccccc12,0.8,47,-6,0.5,24,33
Cc1ccc(CSCC(=O)N/N=C/c2sccc2C)cc1,0.2,40,-3,0.6,83*,2
Clc1ccc(/C=N/c2c(-c3ccc(Cl)cc3)nc3n2CCS3)cc1,1,0,·,1,0,·
Cc1ccc2oc(=O)n(Cc3ccccc3OC(C)C)c2c1,0.1,85*,1,0.1,86*,-9
O=C(CSc1ccc(Cl)cc1)NCC1CCCO1 (stereo not given),0.6,22,-1,0.8,37,-31
COc1ccc(OC2C(=O)N(c3ccc(C)c(C)c3)C2c2ccc(OC)c(OC)c2)cc1 (stereo not given),·,·,10,·,·,-14
COc1ccc(OC)c(NS(=O)(=O)c2ccc(NC(C)=O)cc2)c1,0,29,0,0.7,100*,-22
O=C1CSC(c2ccccn2)N1c1cccc(Cl)c1 (stereo not given),1,0,-3,1,3,-7
O=C(NCCN1CCCCCC1)C1CC(=O)N(CCc2ccccc2)C1 (stereo not given),0.8,4,6,1,24,-11
O=C1CCCc2ccccc2N1Cc1ccccc1Cl,0.1,46,·,0.5,88*,·
Cc1nn(CC(=O)Nc2ccccc2)c(=O)c2ccccc12,0.3,38,-1,0.6,73*,-3
COCCNC(=O)COc1ccc(Br)cc1Cl,0.6,3,-3,1,40,-9
CC1=C/C(=N\NC(=O)c2ccc(O)cc2)CC1,·,·,1,·,·,-13
COc1cccc(NC2CC(=O)N(CCc3ccccc3)C2=O)c1 (stereo not given),0.5,21,·,0.8,50,·
COc1cc(NC(=O)c2cccs2)c(C(=O)OCC(=O)NCc2ccco2)cc1OC,0.7,82*,87,0.2,27,-3

# Bioassay records as filed in PubChem.
